Results from PubChem BioAssay (Tox21).
“And” between values parts separate entries of the source, which are not always exact repeats. Equal values may be shown once. Results filed as inconclusive are left out. Where a call stands in place of a potency, no number is given. Some compounds were tested as several samples or in several runs, with calls that do not always agree. The source made the active and inactive calls. The call rests on the fitted dose curve; in most records, active means well fitted cell-killing curve with a large enough effect in the repeat runs; inconclusive means weak or mixed curves; inactive means no such curve, though single readings can be large or run the other way.

Test: qHTS assay for identifying genotoxic compounds that show differential cytotoxicity against isogenic chicken DT40 cell lines with known DNA damage response pathways - Rad54/Ku70 mutant cell line (AID 743015); further: nearly all actives have a fitted effect of over 60% in size
Settings: DT40 Rad54/Ku70 mutant viability, CellTiter-Glo, 40 h; series mostly up to 66.8 µM
Description: National Center for Advancing Translational Sciences [NCATS]
NIH Chemical Genomics Center [NCGC]
U.S. Environmental Protection Agency [EPA]
National Institutes of Environmental Health Sciences [NIEHS]
National Toxicology Program [NTP]
U.S. Food and Drug Administration [FDA]
DNA repair pathways play a critical role in cellular homeostasis by repairing DNA damage induced by endogenous processes and xenobiotics. Isogenic chicken DT40 cell lines deficient in different DNA repair pathways can be used to identify genotoxic compounds and aid in characterizing the nature of the DNA damage induced. Two DNA repair-deficient cell lines with disrupted genes, Rad54/Ku70 or Rev3, were used to screen the Tox21 10K compound library. Possible genotoxicity was based on the presence of a significant increase in cytotoxicity in one or more of the DNA repair-deficient cell lines compared to that observed in the parental DNA repair-proficient cell line. CellTiter Glo viability assay (Promega, Madison, WI) was used to measure cell viability in these cells after compound treatment. This assay includes the data from the Rad54/Ku70 mutant cell line.
Tox21 Assay Protocol Summary:
300 DT40 mutant cells in 5 uL/well were dispensed into white, solid-bottom 1536-well plates using a Multidrop Combi (ThermoFisher Scientific, Waltham, MA) dispenser. After the assay plates were incubated at 37 C/5% CO2 for approximately 0.5 hour, 23 nL of compounds dissolved in DMSO, positive controls or DMSO only was transferred into the assay plate by a pintool work station (Kalypsys, San Diego, CA). The assay plates were incubated at 37 C/5% CO2 for 40 hours. After 5 uL per well of CellTiter-Glo reagent was added into each well of the assay plates, the plates were incubated for 30 min at room temperature and the luminescence intensity of the plates was measured using a ViewLux (PerkinElmer, Shelton, CT) plate reader.
Potency means the concentration at half of the fitted maximal effect.

Structure (SMILES) | Potency
CC(COc1ccc(Oc2ccccc2)cc1)Oc1ccccn1 (stereo not given) | 61.1 µM (active)
CNC(=O)O/N=C(\C)SC | inactive
CCC(=O)c1ccccc1 | inactive
CCC(Cl)[N+](=O)[O-] (stereo not given) | inactive
C[N+](C)=CCl | inactive
NC(=O)O | inactive
CC(CCc1ccccc1)NC(C)C(O)c1ccc(O)cc1 (stereo not given) | inactive
CCOP(=S)(OCC)SCSP(=S)(OCC)OCC | 61.1 µM (active)
CC(C)NCC(O)c1ccc(N)c(C#N)c1 (stereo not given) | inactive
CCN(CC)C(=O)[C@@H]1C=C2c3cccc4[nH]cc(c34)C[C@H]2N(C)C1 | 31.9 µM (active) and 11.9 µM (active)
ClCC(Cl)Cl | inactive
N#CC(Cl)(Cl)Cl | inactive
CN/C(=N\[N+](=O)[O-])NCC1CCOC1 (stereo not given) | inactive
[As]#[In] | inactive
CCOP(=O)(OCC)OP(=O)(OCC)OCC | inactive
CCN(CC)C(C)C(=O)c1ccccc1 (stereo not given) | inactive
COC(=O)c1ccccc1S(=O)(=O)NC(=O)Nc1nc(C)cc(C)n1 | inactive
CNC(=O)Oc1ccc(N(C)C)c(C)c1 | 68.6 µM (active)
ClCCOCOCCCl | inactive
C(CCOCC1CO1)COCC1CO1 (stereo not given) | 15.1 µM (active)

Structure (SMILES) | Potency
CNCC(=O)c1ccc(O)c(O)c1 | inactive
CCS(=O)(=O)CCSP(=O)(OC)OC | 48.6 µM (active)
CCCCN(CCCCO)N=O | inactive
CSc1ccc(C(=O)C(C)(C)N2CCOCC2)cc1 | 48.6 µM (active)
O=C(Nc1ccccc1)N(Cc1ccc(Cl)cc1)C1CCCC1 | 1.54 µM (active)
CC(C)COP(=O)(OCC(C)C)OCC(C)C | inactive
CCOC(=O)/C=C(C)/C=C/C[C@@H](C)CCCC(C)C | inactive and 43.3 µM (active)
CCC1(c2ccccc2)C(=O)NC(=O)NC1=O | inactive
CC1CCC(=O)O1 (stereo not given) | inactive
CCC#N | inactive
CCCCCCI | inactive
ClC(Br)Br | inactive
Cc1coc2c1CCC(C)C2 (stereo not given) | inactive
c1coc(-c2nc3ccccc3[nH]2)c1 | 54.5 µM (active)
[O]=[Cd] | inactive
BrCCCCCCBr | inactive
C#C[C@]1(O)C=C[C@H]2[C@@H]3CCC4=CC(=O)CC[C@@H]4[C@H]3CC[C@@]21CC | 23.7 µM (active)
CCCCc1c(C)nc(NCC)[nH]c1=O | inactive
Cc1nc(N)nc(N)n1 | inactive
CCOP(=S)(OCC)Oc1ncn(-c2ccccc2)n1 | 48.6 µM (active)
